# Bioassay records (PubChem)
# An excerpt weighted towards active compounds, which were near 11% of everything screened.
# HTT cytoprotect: protects HTT-Q103 PC12 cells, measured by ATP | PC12 HTT-Q103 induced, cytoprotection, ATP luminescence, 40 h | Potency, µM (top dose mostly 56.4 µM), actives largely listed as activators | 230,000 compounds, 0.14% hits | AID 1471; note: nearly all actives have a fitted effect of over 45% in size
#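 PC12 cells with ecdysone-inducible HTT exon 1 Q103-GFP, induced with 100 nM tebufenozide and co-treated with library compounds in a dose series (1536-well, 1500 cells/well). Cytoprotection read as ATP content by ATPlite luminescence.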
# HttQ103 aggreg: inhibitors of mutant huntingtin aggregate formation in PC12 cells | PC12 HttQ103-GFP aggregates, Acumen cytometry, 40 h | Potency, µM (highest dose often 46.1 µM), hits mostly inhibitors | 220,000 compounds, 1.1% hits; note: nearly all actives have a fitted effect of over 60% in size
#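 Multiplexed with ATP-based cell death, this channel scores GFP aggregates in PC12 cells expressing inducible HTTex1-Q103-GFP. Induction used 100 nM tebufenozide; compounds were tested in concentration series.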
# ALDH1A1 inh: blocks purified human ALDH1A1 activity | Potency, µM (highest dose often 75.3 µM), actives largely listed as inhibitors | 220,000 compounds, 7.3% hits | AID 1030 | Purified ALDH1A1, NADH fluorescence, propionaldehyde substrate; active = well fitted inhibition curve with a large enough effect, not every such curve was filed as active; inconclusive = small, poorly fitted or top-dose-only effect, or another doubt; inactive = no such curve, though single readings can be large or run the other way
# CBFb-RUNX1 inh: inhibitors of human CBF-beta and RUNX1 interaction. AID 1477. 230,000 tested, under 10 active. Potency, µM (doses to about 59.8 µM), most hits filed as inhibitors. AlphaScreen CBFb-His/RUNX1-biotin binding, biochemical
# Target sequence (Q01196 whole entry, looked up): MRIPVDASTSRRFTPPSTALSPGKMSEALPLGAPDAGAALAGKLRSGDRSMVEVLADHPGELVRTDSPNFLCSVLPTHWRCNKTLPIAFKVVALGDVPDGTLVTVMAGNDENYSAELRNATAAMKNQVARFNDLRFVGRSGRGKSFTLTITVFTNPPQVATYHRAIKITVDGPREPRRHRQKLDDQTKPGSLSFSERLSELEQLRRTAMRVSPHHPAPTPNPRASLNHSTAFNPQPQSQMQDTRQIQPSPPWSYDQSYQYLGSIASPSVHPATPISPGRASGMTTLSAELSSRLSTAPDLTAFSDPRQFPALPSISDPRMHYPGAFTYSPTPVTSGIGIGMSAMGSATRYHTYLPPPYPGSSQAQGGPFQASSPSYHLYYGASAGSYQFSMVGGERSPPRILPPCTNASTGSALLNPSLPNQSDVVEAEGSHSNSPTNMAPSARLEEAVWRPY
# Target sequence (Q13951 whole entry, looked up): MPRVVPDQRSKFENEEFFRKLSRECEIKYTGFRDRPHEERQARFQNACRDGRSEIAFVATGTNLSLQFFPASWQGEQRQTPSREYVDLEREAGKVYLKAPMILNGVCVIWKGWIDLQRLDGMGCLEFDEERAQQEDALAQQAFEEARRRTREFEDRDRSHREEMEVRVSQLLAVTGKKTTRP
#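 CBFb-His/RUNX1-biotin, 30 nM each, preincubated 20 min RT; compound 15 min RT; Ni + streptavidin beads 50 ng each, 90 min RT; AlphaScreen read.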
# PNC assembly inh: perinucleolar compartment assembly inhibition; PC3M PTB-GFP, PNC prevalence imaging, 16 h; active compounds read low; activity change (PNC), negative = inhibition, % at 10 µM; 140,000 compounds, 3.1% hits;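 active = readout at or below -70, meaning at least 70% loss of cells showing the perinucleolar compartment, a nuclear body marking cancer cells; inconclusive = readout between -30 and a set limit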
#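 Read-out is percentage of cells bearing a perinucleolar compartment, from automated 20x imaging of fixed, Hoechst-stained PC3M PTB-GFP cells. Cells were seeded 4 h, then exposed 16 h to compound (23 nl of library stock) in duplicate plates.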
# HPGD inh: inhibitors of human 15-hydroxyprostaglandin dehydrogenase (HPGD) | P15428 | purified HPGD, NADH fluorescence kinetic, PGE2 substrate | Potency, µM, usual class: inhibitors | 150,000 compounds, 4.3% hits | AID 894; active = well fitted inhibition curve with a large enough effect, not every such curve was filed as active; inconclusive = small, poorly fitted or top-dose-only effect, or another doubt; inactive = no such curve, though single readings can be large or run the other way
#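 NADH formation kinetics: reaction with 30 uM PGE2 and 1 mM NAD+ (final), 20 nM enzyme, Tris-HCl pH 8 with Tween 20, after 15 min compound preincubation at room temperature. Fluorescence change, last versus first of five reads.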
# Numbers stand for hits; . = inactive; ? = inconclusive; / = no result given; [ ] = another dose, or the depositor's remark. Unless noted, calls come from the whole dose curve; as a rule, active = well fitted curve in the direction sought with a large enough effect; inconclusive = small, poorly fitted or top-dose-only effect, or another doubt; inactive = no such curve, though single readings can be large; an effect the other way counts as inactive or inconclusive.
SMILES,HTT cytoprotect,HttQ103 aggreg,ALDH1A1 inh,CBFb-RUNX1 inh,PNC assembly inh,HPGD inh
COC1=C(OC)C(=O)c2ccccc2C1=O,.[1.9 µM],/,14µM,.,/,?
O=C(O)CCNc1ncnc2nc[nH]c12,.[10 µM],/,.[13.5 µM],/,/,.
CCCn1c(CN2CCN(C)CC2)nc2ccccc21,.,.[9.22 µM],.,.,.,.
c1ccc(-c2nc(-c3ccccc3)c(NC3CCCCC3)o2)cc1,.,/,.,.,/,.
O=C(NCCOC(=O)c1ccc(C(=O)OCCNC(=O)c2ccccc2)o1)c1ccccc1,.,.,?,.,.,7.9µM
CCOc1ccc(N2CSC(=S)N(c3ccc(OCC)cc3)C2)cc1,.[10 µM],.[9.22 µM],/,.,/,/
COc1ccc(N(C(=O)CCl)C(C(=O)NCCc2ccccc2)c2cccs2)cc1Cl (stereo not drawn),.[10 µM],.[9.22 µM],.,.,?,.
CSc1nc(=NC(C)=O)ss1,.[0.074 µM],.,1.78µM,.,.,?
C/C(=N/O)[C@@H]1C[C@H](CC(=O)O)C1(C)C,.[10 µM],/,.[13.5 µM],/,/,.
CC(C)OP(=O)(OC(C)C)C(O)c1ccc2c(c1)OCO2 (stereo not drawn),.[0.074 µM],.,.,.,?,.
CC(=O)[C@@H]1CC[C@@H]2[C@@H]3CC=C4C[C@H](OS(=O)(=O)O)CC[C@@]4(C)[C@H]3CC[C@]21C,.[1.9 µM],/,/,/,/,/
O=C(c1cccc(S(=O)(=O)NCc2ccccc2)c1)N1CCN(Cc2ccccc2)CC1,.,.,17.8µM,.,.,.
NS(=O)(=O)c1cccc(NC(=O)CSc2nnc(C3CC3)n2Cc2ccccc2)c1,.[10 µM],.[9.22 µM],/,.,/,/
Brc1ccc2oc3c(N4CCOCC4)ncnc3c2c1,.[0.074 µM],.[9.22 µM],.,.,.,?
Nc1nnc(SCCCC(=O)c2ccc(Br)cc2)s1,.[10 µM],.,.,.,.,3.55µM
Cc1cccc(NC(=S)NCC23C=CC(O2)C2C(=O)N(c4ccc(Cl)cc4)C(=O)C23)c1 (stereo not drawn),.[10 µM],.,1.41µM,.,.,.
O=[N+]([O-])c1ccc(N=NN(CCO)CCO)cc1,/,.,?,.,.,.
O=C(Nc1ccccc1)C1CCCN(S(=O)(=O)c2ccc(-n3cnnn3)cc2)C1 (stereo not drawn),.,.,?,.,.,.
O=Nc1c2nc3ccccc3n(O)c-2c2ccccc12,.,?,?,.,?,.
Nc1nc2ccccc2n1/N=C/c1ccc([N+](=O)[O-])s1,.[10 µM],?,.,?,-83.0,.
C=CC[C@@H]1C=C[C@@H](O/N=C\[C@@H](OC)[C@H](C)/C=C\CC(=O)OC)[C@@H](CO)O1,.[10 µM],/,.[13.5 µM],.[13.1 µM],/,/
C=CCn1c(COC)nnc1SCC(=O)c1ccc(F)cc1,.,?,11µM,.,?,.
O=[N+]([O-])c1ccc(O)c(N=Cc2sc3ccccc3c2O)c1,/,7.94µM,?,.,.,14.1µM
C/C=C\C1=C(CO)C(=O)[C@@H]2OC2C1=O (stereo partly drawn),.[10 µM],/,0.71µM,/,/,/
Cc1ccccc1NC(=O)/C=C/c1cccs1,.,.,.,.,/,/
SMILES,HTT cytoprotect,HttQ103 aggreg,ALDH1A1 inh,CBFb-RUNX1 inh,PNC assembly inh,HPGD inh
Cc1ncc(N=Nc2ccc(F)cc2)c(-c2ccc(Cl)cc2)n1,.[10 µM],.,.,.,.,.
CC(=O)N[C@@H]1C(O[C@H]2O[C@H](C(=O)O)C(O)[C@H](O)[C@H]2O)[C@H](O)[C@@H](CO)O[C@H]1O[C@@H]1C(C(=O)O)O[C@@H](O[C@H]2[C@H](O)[C@@H](CO)OC(O)[C@@H]2NC(C)=O)[C@H](O)[C@H]1O (stereo partly drawn),.,.,/,/,/,/
O=C(CSc1nnnn1Cc1ccccc1)c1ccccc1,.[10 µM],.,?,.,.,.
Cn1c(CO)cnc1SCC(=O)c1ccc(Cl)cc1,.[10 µM],.,22.4µM,.,/,/
COCCn1c(CN2CCN(c3cccc(Cl)c3)CC2)nc2c1c(=O)n(C)c(=O)n2C,.,20µM,?,.,?,.
COC(=O)c1ccc(CC(=O)c2ccc(O)cc2O)o1,.,.,?,.,.,32µM
CC1(C)CC(=O)c2sc(NC(=O)c3ccco3)nc2C1,.,.,22.4µM,.,.,.
Cc1ccc2c(c1)NC(=O)C(CC(=O)NCc1ccc(F)cc1)O2 (stereo not drawn),.,.,.,.,.,.
CC(NC(=O)Nc1ccc(O)cc1)(C(F)(F)F)C(F)(F)F,.[10 µM],.,.,.,-100,.
CCOC(=O)c1cnc2ccccc2c1Nc1cc(C(=O)O)ccc1C,.,.,.,.,/,/
COc1ccc(OC)c(NC(=O)CSc2nnc(-c3ccco3)n2-c2ccc(C(=O)O)cc2)c1,.,.,25.1µM,.,?,?
Clc1ccc(OCc2nn3c(-c4ccco4)nnc3s2)c(Cl)c1,.[0.074 µM],.,.,.,.,3.2µM
O=C(O)c1ccc(N/N=C/c2ccc(-c3ccccc3)cc2)cc1,.,.,.,.,/,/
COc1cc(OC)cc(C(=O)N2CCN(Cc3ccccc3[N+](=O)[O-])CC2)c1,.[10 µM],.[9.22 µM],1.4µM,.,/,/
O=C(Nc1ccc(N2CCOCC2)cc1N1CCOCC1)c1cccs1,.,.,.,.,.,.
COc1cccc(C2=NOC(C(=O)N3CCc4ccccc4C3)C2)c1 (stereo not drawn),.[10 µM],.,.,.,?,.
O=C(O)CO,/,/,/,.,/,/
C1=Nc2c(NCc3ccccc3)ncnc2Oc2ccccc21,.[10 µM],?,.,.,.,25.1µM
Cc1cccc(C)c1NC(=O)C(NC=O)c1ccc(Cl)cc1 (stereo not drawn),.[10 µM],.,.,.,.,.
O=C(NNC(=S)Nc1ccccc1)Nc1ccccc1,.,.,14.1µM,.,/,/
Cc1ccccc1C(=O)c1c[nH]c(C(=O)NCC2CCCO2)c1 (stereo not drawn),.,.,?,.,.,6.31µM
COc1cc(C2=NOC(C(=O)NCc3ccco3)C2)cc(OC)c1OC (stereo not drawn),.,.,.,.,?,.
Cc1nnc(NC(=O)CSCc2ccccc2)s1,.[10 µM],.,.,.,-106,.
CCCOC(=O)c1ccccc1O,.,.,/,/,/,/
CC(=O)c1sc(NC(=O)c2c(F)cccc2F)nc1-c1ccccc1,.,.,11.2µM,.,/,/
O=C(c1cccc(NS(=O)(=O)c2ccc(F)c(F)c2)c1)N1CCN(Cc2ccccc2)CC1,.[10 µM],.,?,.,?,.
